The text below walks through data of PubChem BioAssay (NCI).

Each structure is given as a SMILES string. This is part of a sample that, as a whole, favours compounds with a hit. Of some 83,000 tested, about 20% had one in any assay.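 Percent growth is the endpoint: 0 to 100 indicates growth inhibition (40 means 60% inhibition), 0 means no net growth, and negative values indicate cell death.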 A number with no mark means an inactive call. Active and inactive are the calls of the source. How the source made its calls: active means growth percent below 10; inactive means the rest.

Holding throughout (experiment): NCI-60 one-dose screen, 48 h (100 = growth as untreated, 0 = no growth, -100 = all killed)
Holding throughout (conditions): 10 µM unless noted

Assay [1] deals with SK-MEL-2 melanoma.
Assay [2] has as its system EKVX NSCLC.
Assay [3] concerns SN12C renal.
In assay [4] the test system is UO-31 renal.
Assay [5] deals with TK-10 renal.
In assay [6] the test system is ACHN renal.
For assay [7], the system named is CAKI-1 renal.
Assay [8] deals with A498 renal.
Assay [9] has as its system CCRF-CEM leukemia.
In assay [10] the test system is MOLT-4 leukemia.

With `C=C(C)[C@@H]1CC[C@]2(C(=O)N3CCCNCC3)CC[C@]3(C)[C@H](CC[C@@H]4[C@@]5(C)CCC(=O)C(C)(C)[C@@H]5CC[C@]43C)[C@@H]12`, the growth in [1] is 118%; in assay [2] it was 98.3%; in [3] it was 84%; in assay [4], 85.5%; in [5] it was 127%; in assay [6], 105%. The growth in assay [7] was 67.8%; in assay [8], 89.5%; in [9], 84.2%; in assay [10] it was 63.3%.

As for `Cc1cccc2c1NC(=O)[C@@]21[C@H](C(=O)c2ccccc2)[C@]2(C(=O)Nc3ccccc32)[C@H]2CCCN21`, the growth in [1] was 18.1% [100 µM]; in assay [2], 30.6% [100 µM]; in assay [3], 10.3% [100 µM]; in assay [4] it was 30.5% [100 µM]; in [5] it was 39% [100 µM]; in [6], 5.91% [100 µM] (active). In addition, the growth in assay [7] was 11.6% [100 µM]; in [8], 39.8% [100 µM]; in [9], 5.86% [100 µM] (active); in assay [10], 12.3% [100 µM].

In the case of `N#CC1=C(N)Oc2c(c(N)nn2-c2ccccc2)C1c1ccc(Cl)cc1Cl` (stereo not given), the growth in [1] is 101%; in assay [2], 91.2%; in [3], 99.5%; in assay [4], 73.8%; in assay [5], 123%; in [6], 99%. For the same compound, the growth in assay [7] is 90.1%; in [8], 90.7%; in [9] it was 95.6%; in [10], 88.3%.

Turning to `Cc1ccc(NC2CC(=O)N(c3c(C)cc(C)cc3C)C2=O)c(C)c1` (stereo not given), the growth is 112% in assay [1]; 95.3% in assay [2]; 97.2% in [3]; 81.2% in assay [4]; 106% in [5]; 101% in assay [6]. The growth in assay [7] was 95.6%; in assay [8], 105%; in assay [9] it was 88.6%; in [10], 94.6%.

`O=C1c2cc3c(cc2-c2c1c1ccc(Cl)cc1c(=O)n2C[C@H](O)[C@@H](O)[C@H](O)CO)OCO3`: the growth in assay [1] was -67% (active); in [2], 20.5%; in assay [3] it was -5.37% (active); in assay [4] it was -71.6% (active); in [5], -48.7% (active); in assay [6], -58.7% (active). Further, the growth was -8.82% (active) in [7], -77% (active) in [8], 8.41% (active) in assay [9] and 2.33% (active) in assay [10].

`CN(C)c1cccc2[nH]c(-c3[nH]ncc3Nc3ccnc(N)n3)nc12`: the growth in [1] was -60.4% (active); in [2], -17% (active); in [3] it was -7.45% (active); in [4] it was -9.8% (active); in [5] it was -30.1% (active); in [6], -1.92% (active). Further, the growth in assay [7] was -45.9% (active); in assay [8], -79.4% (active); in assay [9], 1.73% (active); in [10], 1.65% (active).

For `C=C(C)[C@@H]1CC[C@]2(C)[C@H](CC[C@@H]3[C@H]4[C@H]5OC[C@@]4(CCC5(C)C)CC[C@]32C)[C@@]1(C)CCCN`, the growth is 101% in [1]; 71.2% in [2]; 75.6% in assay [3]; 63.8% in [4]; 130% in [5]; 59% in [6]. In addition, the growth was 3.89% (active) in assay [7], 118% in assay [8], 51.8% in assay [9] and 10.5% in assay [10].

Consider `COc1cccc(-c2nn(-c3ccccc3)cc2-c2ccnc(NCCNS(=O)(=O)c3cccc(F)c3)c2)c1`, for which the growth in assay [1] is 16.2%; in assay [2], 44.6%; in [3] it was 33.8%; in [4], 15.7%; in [5], 36.7%; in [6], 21.7%. In addition, the growth in assay [7] is 35.9%; in assay [8], 47.7%; in [9], 12.3%; in [10], 4.55% (active).

As to `Cc1ccc2c(c1)c(-c1nc(-c3c[nH]c4ncccc34)cs1)cn2C`, the growth in assay [1] was 99.3%; in [2], 35.1%; in assay [3], 90.9%; in [4], 86.2%; in [5], 81.5%; in assay [6] it was 98.6%. For the same compound, the growth in assay [7] was 107%; in [8], 112%; in assay [9], 77.7%; in [10], 75.2%.

Turning to `CC(C)(C)c1nc(-c2ccc(O)c(O)c2)cs1`, the growth in assay [1] is 93.3%; in assay [2], 88.9%; in assay [3] it was 59.5%; in assay [4], 39.5%; in assay [5] it was 89.2%; in assay [6], 50%. The growth in assay [7] is 54.8%; in [8] it was 104%; in assay [9], 26.4%; in assay [10] it was 44.1%.

With `COc1cc(-c2cc3ncccc3c3nc(N)c4cccnc4c23)cc(OC)c1OC`, the growth in assay [1] was 30.7%; in assay [2], 27.1%; in [3] it was 26.7%; in assay [4], 51.1%; in assay [5], 16.3%; in [6], 22.6%. The growth is 31.1% in [7], -17.6% (active) in assay [8], 32.5% in assay [9] and 20.7% in assay [10].

Regarding `C/C(=C(/c1ccccc1)c1ccc(N2C(=O)c3cccc4c(NCc5ccccc5)ccc(c34)C2=O)cc1)c1ccccc1`, the growth in assay [1] is 107%; in assay [2] it was 75.3%; in assay [3], 92%; in [4], 68.8%; in [5] it was 145%; in assay [6], 94.8%. Also, the growth is 84.5% in assay [7], 107% in assay [8], 89.1% in assay [9] and 88.9% in assay [10].
